Assay [1] deals with NKX3-2 (Homo sapiens, UniProt P78367 192-278, P234S). Briefly: PBM; 200 nM protein, PBS. Conditions: dsDNA, one strand shown.
The target of assay [2] is NKX3-2 (Homo sapiens, UniProt P78367 192-278). The assay is described as follows: PBM; 200 nM protein, PBS. As to conditions: dsDNA, one strand shown.
Chain of NKX3-2 (Homo sapiens, UniProt P78367 192-278) (P78367 192-278): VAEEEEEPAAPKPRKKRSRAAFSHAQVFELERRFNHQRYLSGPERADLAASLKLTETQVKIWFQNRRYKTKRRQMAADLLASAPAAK

Chain of NKX3-2 (Homo sapiens, UniProt P78367 192-278, P234S) (P78367 192-278 P234S): as the sequence (P78367 192-278) above, with P43S counted along it

As to CGGCTGGC, the binding signal with NKX3-2 [1] was 10.4 upbm affinity estimate (log intensity, higher = more binding, comparable within an allelic series); with NKX3-2 [2] it was 10.4 upbm affinity estimate (log intensity, higher = more binding, comparable within an allelic series).
Turning to GAAGTGTC, the binding signal was 12.2 upbm affinity estimate (log intensity, higher = more binding, comparable within an allelic series) with NKX3-2 [1] and 12.3 upbm affinity estimate (log intensity, higher = more binding, comparable within an allelic series) with NKX3-2 [2].
As to CCGCGGCA, the binding signal with NKX3-2 [1] was 10.5 upbm affinity estimate (log intensity, higher = more binding, comparable within an allelic series); with NKX3-2 [2], 10.5 upbm affinity estimate (log intensity, higher = more binding, comparable within an allelic series).
On to ACGGGACG, for which the binding signal is 10.4 upbm affinity estimate (log intensity, higher = more binding, comparable within an allelic series) in the assay with NKX3-2 [1] and 10.4 upbm affinity estimate (log intensity, higher = more binding, comparable within an allelic series) with NKX3-2 [2].
Turning to AGAGGGCA, the binding signal is 11.8 upbm affinity estimate (log intensity, higher = more binding, comparable within an allelic series) in the assay with NKX3-2 [1] and 11.8 upbm affinity estimate (log intensity, higher = more binding, comparable within an allelic series) with NKX3-2 [2].
With AGGAAAAA, the binding signal is 10.5 upbm affinity estimate (log intensity, higher = more binding, comparable within an allelic series) with NKX3-2 [1] and 10.6 upbm affinity estimate (log intensity, higher = more binding, comparable within an allelic series) in the assay with NKX3-2 [2].
As to GCCGAGCC, the binding signal in the assay with NKX3-2 [1] was 10.8 upbm affinity estimate (log intensity, higher = more binding, comparable within an allelic series); in the assay with NKX3-2 [2], 10.7 upbm affinity estimate (log intensity, higher = more binding, comparable within an allelic series).
Turning to ACCAGGCT, the binding signal in the assay with NKX3-2 [1] was 10.6 upbm affinity estimate (log intensity, higher = more binding, comparable within an allelic series); in the assay with NKX3-2 [2], 10.6 upbm affinity estimate (log intensity, higher = more binding, comparable within an allelic series).
For the sequence ACTCTGAT, the binding signal in the assay with NKX3-2 [1] was 11.5 upbm affinity estimate (log intensity, higher = more binding, comparable within an allelic series); in the assay with NKX3-2 [2], 11.6 upbm affinity estimate (log intensity, higher = more binding, comparable within an allelic series).
Consider CACGGACC, for which the binding signal with NKX3-2 [1] is 10.6 upbm affinity estimate (log intensity, higher = more binding, comparable within an allelic series); with NKX3-2 [2], 10.6 upbm affinity estimate (log intensity, higher = more binding, comparable within an allelic series).
In the case of GCCCTCAA, the binding signal was 11.6 upbm affinity estimate (log intensity, higher = more binding, comparable within an allelic series) with NKX3-2 [1] and 11.7 upbm affinity estimate (log intensity, higher = more binding, comparable within an allelic series) in the assay with NKX3-2 [2].
Turning to CCCACTTC, the binding signal with NKX3-2 [1] is 12.7 upbm affinity estimate (log intensity, higher = more binding, comparable within an allelic series); with NKX3-2 [2], 12.8 upbm affinity estimate (log intensity, higher = more binding, comparable within an allelic series).
For CCTCTTAC, the binding signal was 12.1 upbm affinity estimate (log intensity, higher = more binding, comparable within an allelic series) with NKX3-2 [1] and 12.2 upbm affinity estimate (log intensity, higher = more binding, comparable within an allelic series) with NKX3-2 [2].
Turning to CCTGGCCG, the binding signal in the assay with NKX3-2 [1] is 10.5 upbm affinity estimate (log intensity, higher = more binding, comparable within an allelic series); in the assay with NKX3-2 [2], 10.5 upbm affinity estimate (log intensity, higher = more binding, comparable within an allelic series).
Consider CCACTTCC, for which the binding signal with NKX3-2 [1] is 12.6 upbm affinity estimate (log intensity, higher = more binding, comparable within an allelic series); with NKX3-2 [2], 12.7 upbm affinity estimate (log intensity, higher = more binding, comparable within an allelic series).
Take CGGGCAGC: the binding signal with NKX3-2 [1] was 10.6 upbm affinity estimate (log intensity, higher = more binding, comparable within an allelic series); with NKX3-2 [2], 10.5 upbm affinity estimate (log intensity, higher = more binding, comparable within an allelic series).
On to GAGTGCAC, for which the binding signal with NKX3-2 [1] is 12.2 upbm affinity estimate (log intensity, higher = more binding, comparable within an allelic series); in the assay with NKX3-2 [2], 12.4 upbm affinity estimate (log intensity, higher = more binding, comparable within an allelic series).
Turning to AAAGTGGA, the binding signal with NKX3-2 [1] is 12.6 upbm affinity estimate (log intensity, higher = more binding, comparable within an allelic series); with NKX3-2 [2], 12.6 upbm affinity estimate (log intensity, higher = more binding, comparable within an allelic series).
Turning to AAGGAGTG, the binding signal with NKX3-2 [1] is 11.9 upbm affinity estimate (log intensity, higher = more binding, comparable within an allelic series); with NKX3-2 [2], 12 upbm affinity estimate (log intensity, higher = more binding, comparable within an allelic series).
Take AACGTGGC: the binding signal with NKX3-2 [1] was 10.5 upbm affinity estimate (log intensity, higher = more binding, comparable within an allelic series); with NKX3-2 [2] it was 10.5 upbm affinity estimate (log intensity, higher = more binding, comparable within an allelic series).
Turning to ACCAAGAG, the binding signal with NKX3-2 [1] was 11.7 upbm affinity estimate (log intensity, higher = more binding, comparable within an allelic series); in the assay with NKX3-2 [2] it was 11.8 upbm affinity estimate (log intensity, higher = more binding, comparable within an allelic series).
As for CGACGGCC, the binding signal with NKX3-2 [1] is 10.7 upbm affinity estimate (log intensity, higher = more binding, comparable within an allelic series); in the assay with NKX3-2 [2], 10.6 upbm affinity estimate (log intensity, higher = more binding, comparable within an allelic series).
For the sequence CCGCCGAA, the binding signal was 10.4 upbm affinity estimate (log intensity, higher = more binding, comparable within an allelic series) with NKX3-2 [1] and 10.4 upbm affinity estimate (log intensity, higher = more binding, comparable within an allelic series) in the assay with NKX3-2 [2].
As for GAAGTGCC, the binding signal is 12.8 upbm affinity estimate (log intensity, higher = more binding, comparable within an allelic series) in the assay with NKX3-2 [1] and 12.9 upbm affinity estimate (log intensity, higher = more binding, comparable within an allelic series) in the assay with NKX3-2 [2].
For ATGCCGAC, the binding signal in the assay with NKX3-2 [1] is 10.6 upbm affinity estimate (log intensity, higher = more binding, comparable within an allelic series); in the assay with NKX3-2 [2] it was 10.6 upbm affinity estimate (log intensity, higher = more binding, comparable within an allelic series).
For ATATGAGG, the binding signal with NKX3-2 [1] was 11.6 upbm affinity estimate (log intensity, higher = more binding, comparable within an allelic series); with NKX3-2 [2], 11.6 upbm affinity estimate (log intensity, higher = more binding, comparable within an allelic series).
For CCTATGGC, the binding signal with NKX3-2 [1] is 10.6 upbm affinity estimate (log intensity, higher = more binding, comparable within an allelic series); with NKX3-2 [2] it was 10.6 upbm affinity estimate (log intensity, higher = more binding, comparable within an allelic series).
Take AGAAGTGG: the binding signal with NKX3-2 [1] was 12.5 upbm affinity estimate (log intensity, higher = more binding, comparable within an allelic series); with NKX3-2 [2], 12.7 upbm affinity estimate (log intensity, higher = more binding, comparable within an allelic series).

These data come from paper PMC11006913.
